Bioassay records (PubChem BioAssay)
TDP1 cell CPT: qHTS for Inhibitors of human tyrosyl-DNA phosphodiesterase 1 (TDP1): qHTS in cells in presence of CPT | chicken DT40 Tdp1-/-;hTDP1 cells + 20 nM CPT, ATP luminescence, 48 h | Potency, µM (top dose mostly 46.2 µM), for the others: at the top dose activity change, negative = growth inhibition, usual class: inhibitors | actives 12% (n = 420,000) | AID 686979, 2013; also: potency is read from the fitted curve at half-maximal effect; % is scaled to controls: 0 for no effect and ±100 for the full control effect; nearly all actives have a fitted effect of over 55% in size
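Chicken DT40 Tdp1-/- cells stably complemented with human TDP1 were seeded at 400 cells/well in medium containing 20 nM camptothecin, exposed to pin-transferred compounds, and grown at 37 °C for at least 48 hr. Viability was read as ATP luminescence.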
IL-1B inflam inh: qHTS for Inhibitors of Inflammasome Signaling: IL-1-beta AlphaLISA Primary Screen. AID 743279, 2014. actives 4.7% (n = 360,000). THP-1 LPS/ATP IL-1B secretion, AlphaLISA, 16 h; active compounds read low. activity change, % at 57.5 µM; in the data active = activity change below about -50%; inconclusive = mostly about -30% to -49%; also: % is scaled to controls: 0 for no effect and ±100 for the full control effect
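Secreted IL-1B measured by AlphaLISA bead assay after 16 h compound exposure of THP-1 cells; compounds (final up to 57.5 uM) added 1 h before LPS (250 ng/mL) and ATP (1.25 mM) stimulation; lower signal means less secretion.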
HepG2 viability: qHTS for Inhibitors of TGF-b: Cytotox Counterscreen | HepG2 CAGA-GFP viability, ATP luminescence, 18 h | AID 588856, 2011 | actives 0.76% (n = 410,000) | Potency, µM (titrated, usually from 46.1 µM), without a hit: top-dose activity change, negative = cytotoxicity, most hits filed as cytotoxic; also: potency is read from the fitted curve at half-maximal effect
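HepG2 CAGA-GFP cells (1000/well, DMEM with 1% FBS) received compound, then TGF-beta at 500 pg/mL final, and were incubated 18 hours at 37 degrees C. Viability was read by CellTiter-Glo luminescence. Media-only wells were set as complete cell-killing and DMSO as no toxicity.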
DT40 TDP1 no CPT: qHTS for Inhibitors of human tyrosyl-DNA phosphodiesterase 1 (TDP1): qHTS in cells in absence of CPT; DT40 Tdp1-/- hTDP1 cells, no CPT, ATP luminescence, 48 h; Potency, µM (highest dose often 46.2 µM), for inactives: at the top dose activity change, negative = growth inhibition, usual class: inhibitors; actives 15% (n = 420,000); AID 686978, 2013; also: potency is read from the fitted curve at half-maximal effect; % is scaled to controls: 0 for no effect and ±100 for the full control effect; nearly all actives have a fitted effect of over 55% in size
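No-CPT arm: Tdp1-/-;hTDP1 DT40 cells (400/well) plus compounds, incubated ≥48 hr at 37 °C. Readout CellTiter-Glo luminescence.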
TGFb SMAD3 inh: qHTS for Inhibitors of TGF-b | Potency, µM (top dose mostly 46.1 µM), for inactives: at the highest dose activity, negative = inhibition, actives largely listed as inhibitors | actives 1.2% (n = 410,000) | HepG2 CAGA-GFP TGF-b/SMAD3 reporter, GFP fluorescence, 18 h; TGF-beta stimulated, 500 pg/mL final; also: potency is read from the fitted curve at half-maximal effect; % is scaled to controls: 0 for no effect and ±100 for the full control effect; nearly all actives have a fitted effect of over 65% in size
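GFP signal (ex488/em500-530) from TGF-beta-stimulated HEPG2 CAGA-GFP cells, 500 pg/mL final, 18 h at 37 degrees C in DMEM plus 1% FBS, normalized to unstimulated and DMSO-stimulated controls.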
TDP1 block: qHTS Assay for Inhibitors of Tyrosyl-DNA Phosphodiesterase (TDP1). Tyrosyl-DNA phosphodiesterase 1 (Homo sapiens), Q9NUW8. recombinant TDP1, AlphaScreen DNA substrate cleavage. Potency, µM (top dose mostly 130 µM), for inactives: at the highest dose activity change, negative = inhibition, most hits filed as inhibitors. actives 0.28% (n = 350,000). AID 485290, 2010; also: potency is read from the fitted curve at half-maximal effect; % is scaled to controls: 0 for no effect and ±100 for the full control effect; nearly all actives have a fitted effect of over 40% in size
Target sequence (Q9NUW8 whole entry, looked up): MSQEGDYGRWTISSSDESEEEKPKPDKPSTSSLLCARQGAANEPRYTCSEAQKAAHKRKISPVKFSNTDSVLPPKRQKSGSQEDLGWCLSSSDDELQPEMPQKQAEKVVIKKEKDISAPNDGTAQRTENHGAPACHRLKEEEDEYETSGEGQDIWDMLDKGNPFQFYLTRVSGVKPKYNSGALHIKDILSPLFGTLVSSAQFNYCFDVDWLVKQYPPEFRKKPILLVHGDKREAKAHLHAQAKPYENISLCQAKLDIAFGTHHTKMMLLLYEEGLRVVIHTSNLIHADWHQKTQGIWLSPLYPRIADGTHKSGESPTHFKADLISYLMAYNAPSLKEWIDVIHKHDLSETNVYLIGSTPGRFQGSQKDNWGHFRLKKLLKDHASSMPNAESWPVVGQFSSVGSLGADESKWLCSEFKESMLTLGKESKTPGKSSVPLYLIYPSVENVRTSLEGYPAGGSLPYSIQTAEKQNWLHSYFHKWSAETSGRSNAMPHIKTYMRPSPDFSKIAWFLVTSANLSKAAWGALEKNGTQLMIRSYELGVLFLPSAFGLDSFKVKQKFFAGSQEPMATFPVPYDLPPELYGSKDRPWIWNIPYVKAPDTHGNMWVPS
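Enzyme-compound mixtures sat 15 min at room temperature, followed by a 5 min reaction with 15 nM final substrate and 10 min with AlphaScreen beads. Recombinant human Tdp1 was used at 1 nM final.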
* marks the source's active call; other numbers are inactive results; [ ] = remark or other dose. An excerpt weighted towards active compounds, which were near 18% of everything screened. Unless noted, calls follow the shape of the dose curve; as a rule, active = well fitted curve in the direction sought with a large enough effect; inconclusive = small, poorly fitted or top-dose-only effect, or another doubt; inactive = no such curve, though single readings can be large; an effect the other way counts as inactive or inconclusive.

For NS(=O)(=O)c1ccc(CCNC(=O)CSCc2ccccc2)cc1 the results were TDP1 cell CPT -1%, IL-1B inflam inh 15, HepG2 viability 16%, DT40 TDP1 no CPT 0%, TGFb SMAD3 inh -2% and TDP1 block 5%.
Screening CCOc1c(C)cc(S(=O)(=O)NCc2ccccn2)c(C)c1C returned TDP1 cell CPT -1%, IL-1B inflam inh 18, HepG2 viability 4%, DT40 TDP1 no CPT -1% and TGFb SMAD3 inh 4%.
`CCC(C)Sc1ccc([C@H]2N[C@@](Cc3ccccc3)(C(=O)OC)[C@H]3C(=O)N(CC)C(=O)[C@@H]23)cc1OC` (some centres not stated) gave TDP1 cell CPT inconclusive, IL-1B inflam inh -18, HepG2 viability -5%, DT40 TDP1 no CPT 21µM*, TGFb SMAD3 inh 13% and TDP1 block -1%.
`C[N+]1(CC2COC(c3ccccc3)(C3CCCCC3)O2)CCCCC1` (configuration not stated) gave TDP1 cell CPT -94% and DT40 TDP1 no CPT 6µM*.
Screening N#Cc1cc(-c2ccccc2)cnc1Sc1ccccc1 returned TDP1 cell CPT -20%, IL-1B inflam inh -18, HepG2 viability -28%, DT40 TDP1 no CPT 0%, TGFb SMAD3 inh -2% and TDP1 block -8%.
`CCNC(=O)C1CCCN(C(=O)c2ccccc2F)CC1` (configuration not stated) gave TDP1 cell CPT -6%, IL-1B inflam inh 20, HepG2 viability 1%, DT40 TDP1 no CPT -23% and TGFb SMAD3 inh -5%.
C[C@H](CO)N1C[C@H](C)[C@@H](CN(C)Cc2ccc(Cl)c(Cl)c2)Oc2c(NC(=O)Cc3ccccc3)cccc2C1=O was read as TDP1 cell CPT inconclusive, IL-1B inflam inh inconclusive, HepG2 viability -18%, DT40 TDP1 no CPT 15µM*, TGFb SMAD3 inh inconclusive and TDP1 block 3%.
CC(C(=O)NC1CCCC1)n1c(-c2ccncc2)nc2ccccc21 (configuration not stated) was read as TDP1 cell CPT -6%, IL-1B inflam inh 31 and DT40 TDP1 no CPT 1%.
Screening Cc1nn(CC(=O)NCc2cccc(Br)c2)c(=O)c2c1sc1ccccc12 returned TDP1 cell CPT -16%, HepG2 viability -46%, DT40 TDP1 no CPT -4%, TGFb SMAD3 inh -2% and TDP1 block 11%.
CCC(C)NC(=O)Cn1ncc2c([nH]c3ccc(C)cc32)c1=O (configuration not stated) was read as TDP1 cell CPT 15%, HepG2 viability -7%, DT40 TDP1 no CPT 0%, TGFb SMAD3 inh 4% and TDP1 block 4%.
`O=C(/C=C/c1ccccc1)CC(=O)c1ccccc1O` gave TDP1 cell CPT inconclusive, IL-1B inflam inh -15, HepG2 viability -32%, DT40 TDP1 no CPT 18µM* and TGFb SMAD3 inh -14%.
CCC(=O)N1c2ccccc2CC1C(=O)NCCCN1CCN(c2ccccc2)CC1 (configuration not stated) was read as TDP1 cell CPT inconclusive, HepG2 viability -5%, DT40 TDP1 no CPT inconclusive, TGFb SMAD3 inh -2% and TDP1 block 6%.
For O[C@@H](CNC[C@H](O)[C@H]1CCc2cc(F)ccc2O1)[C@@H]1CCc2cc(F)ccc2O1 the results were TDP1 cell CPT 6.7µM* and DT40 TDP1 no CPT 4.2µM*.
For CC(=O)Nc1cccc(C(=O)N(CCc2ccccc2)Cc2ccccc2)c1 the results were TDP1 cell CPT -24%, IL-1B inflam inh -11, HepG2 viability -11%, DT40 TDP1 no CPT inconclusive, TGFb SMAD3 inh -1% and TDP1 block -9%.
For O=C(CN1CCCC1c1cccs1)N1CCN(S(=O)(=O)c2cccc(F)c2)CC1 (configuration not stated) the results were TDP1 cell CPT -28%, IL-1B inflam inh 0, HepG2 viability -26%, DT40 TDP1 no CPT -15%, TGFb SMAD3 inh -17% and TDP1 block 1%.
For CC(CC(=O)Nc1ccc2c(c1)c(=O)n(C)n2-c1ccc2ccccc2c1)C(F)(F)F (configuration not stated) the results were TDP1 cell CPT 5.2µM*, IL-1B inflam inh 59, HepG2 viability -32%, DT40 TDP1 no CPT 2.6µM* and TGFb SMAD3 inh 1%.
`CC(=O)[C@@]1(O)CC[C@H]2[C@@H]3C=C(Cl)C4=CC(=O)CC[C@]4(C)[C@H]3CC[C@@]21C` gave TDP1 cell CPT inconclusive and DT40 TDP1 no CPT -27%.
CCCCC(=O)NNC(=O)c1c(O)c2ccccc2[nH]c1=O was read as TDP1 cell CPT -22%, IL-1B inflam inh 0, HepG2 viability -14%, DT40 TDP1 no CPT inconclusive, TGFb SMAD3 inh -17% and TDP1 block inconclusive.
Screening OC(Cc1ccccc1)c1ncc(-c2ccc(Cl)cc2)[nH]1 (configuration not stated) returned TDP1 cell CPT inconclusive, IL-1B inflam inh 7, HepG2 viability -13%, DT40 TDP1 no CPT 16µM* and TGFb SMAD3 inh inconclusive.
Screening Clc1ccc(CNc2ccccc2NCc2ccc(Cl)nc2)cn1 returned TDP1 cell CPT 16µM*, IL-1B inflam inh -19, HepG2 viability 1%, DT40 TDP1 no CPT inconclusive, TGFb SMAD3 inh -8% and TDP1 block 6%.
CC(C)(C)NC(=O)C[C@H]1C[C@H](C(=O)N2CCOCC2)[C@@]2(C)c3[nH]c4ccc(Cl)cc4c3CCN2C1=O was read as TDP1 cell CPT -10%, IL-1B inflam inh -5, HepG2 viability 2%, DT40 TDP1 no CPT -28%, TGFb SMAD3 inh -25% and TDP1 block 1%[56.1 µM].
